In PubChem BioAssay (Tox21):
Records with an inconclusive call do not appear. Unmarked numbers belong to inactive results. Active and inactive are the calls of the source. Calls follow the shape of the dose curve; as a rule, active = well fitted inhibition curve with a large enough effect in the repeat runs; inconclusive = weak or mixed curves; inactive = no such curve, though single readings can be large or run the other way.

Molecular target: Cytochrome P450 3A4 (Homo sapiens) (UniProt P08684)
Test: Cytochrome P450 Family 3 Subfamily A Member 4 (CYP3A4) small molecule antagonists: luciferase reporter qHTS assay (AID 1671201); also: nearly all actives have a fitted effect of over 50% in size
Conditions: P450-Glo CYP3A4 enzyme, luciferin luminescence, 1 h; series mostly up to 115 µM; activity change, negative = inhibition: at the top concentration
In short: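 Inhibition of CYP3A4 is measured as loss of light: the enzyme converts a proluciferin substrate to luciferin, detected luminescently. Reaction ran 1 h at room temperature with NADPH regeneration after a 10 min compound preincubation.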
% is scaled to controls: 0 for no effect and ±100 for the full control effect; potency is read from the fitted curve at half-maximal effect.

Sequence of Cytochrome P450 3A4 (Homo sapiens) (P08684 whole entry, looked up): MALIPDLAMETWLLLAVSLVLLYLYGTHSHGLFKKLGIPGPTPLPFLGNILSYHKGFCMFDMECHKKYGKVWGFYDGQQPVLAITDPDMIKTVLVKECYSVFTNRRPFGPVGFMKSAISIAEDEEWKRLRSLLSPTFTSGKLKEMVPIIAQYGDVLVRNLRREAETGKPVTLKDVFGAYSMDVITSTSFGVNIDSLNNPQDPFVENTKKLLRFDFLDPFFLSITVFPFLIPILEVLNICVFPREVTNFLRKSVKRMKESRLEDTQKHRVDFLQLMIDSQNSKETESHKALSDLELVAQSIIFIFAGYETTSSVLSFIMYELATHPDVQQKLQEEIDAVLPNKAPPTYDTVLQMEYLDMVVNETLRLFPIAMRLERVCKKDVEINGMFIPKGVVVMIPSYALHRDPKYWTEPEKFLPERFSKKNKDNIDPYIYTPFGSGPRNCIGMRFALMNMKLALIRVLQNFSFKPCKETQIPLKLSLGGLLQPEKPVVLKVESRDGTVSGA

Point of comparison: `CCC(CC)Nc1ccc(C)c(C)c1`, “activity change, negative = inhibition” value -32.7%. Against it:
- CCCCCCCCCCCCCCOS(=O)(=O)O — higher, 32.6%
- Nc1cccc([N+](=O)[O-])c1 — higher, -18.7%
- O=C1OC(=O)C2C3C=CC(C3)C12 (stereo not drawn) — higher, 11.1%
- C=C(C)C(=O)OCCOCC — higher, -12.7%
- CCOc1ccc(O)cc1 — higher, 0.686%
- O=C(O)c1ccccc1Cl — higher, -0.0079%
- CCCCCCCCCCCCCCCCCCOS(=O)(=O)O — higher, -21.7%
- CCCCCCc1ccc(-c2ccc(C#N)cc2)cc1 — higher, 3.49%
- c1ccc(-c2ccccn2)nc1 — higher, 9.08%

Point of comparison: `CN(C)CCOC(c1ccccc1)c1ccc(Br)cc1` (stereo not drawn), “activity change, negative = inhibition” value -12.5% [at 52.9 µM]. Against it:
- CN(C)CCN(Cc1ccc(Cl)cc1)c1ccccn1 — higher, 1.99% [at 52.9 µM]
- CN(Cc1ccc(C(C)(C)C)cc1)Cc1cccc2ccccc12 — higher, -2.94% [at 52.9 µM]
- COc1ccc(-c2nc3ccc(C4=NNC(=O)CC4C)cc3[nH]2)cc1 (stereo not drawn) — lower, -26.6% [at 52.9 µM]
- O=C(O)c1ccc(-n2nc(-c3ccccc3O)nc2-c2ccccc2O)cc1 — higher, 0.361% [at 52.9 µM]
- Cc1ccc(C(C)OC(=O)C2(C)CCC(C(=O)O)C2(C)C)cc1 (stereo not drawn) — higher, 53.7% [at 52.9 µM]
- CCCCCCCCCCCCCCCCOS(=O)(=O)O — higher, 5.04% [at 52.9 µM]
- Nc1ccc([N+](=O)[O-])c(C(F)(F)F)c1 — lower, -16.3% [at 52.9 µM]
- CCCC(=O)Nc1ccc(O)c(C(C)=O)c1 — higher, -2.98% [at 52.9 µM]
- O=C(O)C(S)C(S)C(=O)O (stereo not drawn) — higher, 2.96% [at 52.9 µM]
- CCOC(=O)C(=O)CCc1ccccc1 — higher, 10.4% [at 52.9 µM]

`CCC(C)c1cc(C(C)(C)C)c(O)c(C(C)(C)C)c1` (stereo not drawn) was tested, and the Potency was 19.6 µM (active).
`CCCCCCCCCCCC(=O)OC[C@@H](O)[C@H]1OC[C@H](OCCO)[C@H]1OCCO` was tested, and the Potency was 17.4 µM (active).
In the case of `C/C=C/C=C/CO`, the Potency is reported as 63.3 µM (active).
For `C[Si](C)(CCCN)O[Si](C)(C)CCCN`, the Potency was 2.52 µM (active).
`C[N+]1(CC2COC(c3ccccc3)(C3CCCCC3)O2)CCCCC1` (stereo not drawn) was tested, and the Potency was 3.89 µM (active).
In the case of `Nc1cccc(S(=O)(=O)c2cccc(N)c2)c1`, the Potency is reported as 10 µM (active).
With `CC(C)Nc1ccc(NC(C)C)c2c1C(=O)c1ccccc1C2=O` the Potency was 3.3 µM (active).
